GAA spleen mod = inhibitors or activators of human alpha-glucosidase in spleen homogenate. P10253. Potency, µM (highest dose often 79.9 µM), for inactives: at the highest dose activity change, negative = inhibition, hits mostly inhibitors. human spleen homogenate, 4-MU-alpha-glucoside fluorescence. 240,000 tested, 0.006% active;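 further: 0% = enzyme with vehicle and -100% = no enzyme basal signal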
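Compounds were titrated against alpha-glucosidase in spleen homogenate at pH 5.0, with 1 mM 4-methylumbelliferyl substrate for 40 min at 37 C. Reactions were quenched with pH 10 NaOH/glycine and fluorescence measured.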
GAA glycogen mod = inhibitors or activators of human alpha-glucosidase glycogen cleavage. 300,000 tested, 0.38% active. P10253. recombinant GAA, glycogen substrate, Amplex Red glucose oxidase fluorescence. Potency, µM (series often up to 76.4 µM), inactives show at the top dose activity change, negative = inhibition, most hits filed as inhibitors;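 further: 0% = full enzyme reaction and -100% = no-enzyme basal signal; the screen sought inhibitors and activators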
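Recombinant enzyme (4 nM final) with compounds titrated up to 77 uM and bovine liver glycogen (30 ug) in citrate pH 5.0, 0.01% Tween-20, 37 C 40 min. Released glucose detected by Amplex Red/glucose oxidase (Ex 573/Em 610); AC50 from Hill fits.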
N370S GC = inhibitors or activators of N370S glucocerebrosidase for Gaucher disease; P04062; N370S GC spleen homogenate, 4MU-glucoside fluorescence; Potency, µM (titrated, usually from 59.4 µM), without a hit: at the highest dose activity change, negative = inhibition, hits mostly inhibitors; 330,000 tested, 0.092% active;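 further: 0% = full enzyme activity and -100% = no enzyme basal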
LMNA splice mod = LMNA splicing modulation; HeLa LMNA splicing GFP/RFP minigene ratio, 48 h; Potency, µM (doses to about 46.1 µM), for the others: at the highest dose ratio change, negative = inhibition, most hits filed as inhibitors; 200,000 tested, 0.01% active; active means well fitted inhibition curve with a large enough effect in the signal ratio, with a control signal flat, not every such curve was filed as active; inconclusive means small, poorly fitted or top-dose-only effect, or effect the other way, or a change in a side signal; the % refers to the signal ratio
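S3 HeLa stable clones carrying a lamin A-EGFP splicing minigene plus DsRed2 were seeded at 600 cells/well in Opti-MEM with 2% FBS, pin-dosed and incubated 48 h at 37°C. Acumen cytometry (488 nm) gave the GFP/RFP total-intensity ratio.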
GAA inhib = alpha-glucosidase (human) inhibition; purified human GAA, 4-MU-alpha-glucoside fluorescence; Potency, µM (titrated, usually from 76.9 µM), inactives show at the top dose activity change, negative = inhibition, actives largely listed as inhibitors; 200,000 tested, 0.005% active; AID 1466;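 further: plate controls were uninhibited enzyme wells for no effect and no-enzyme background for full effect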
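Human alpha-glucosidase, 4 nM, pre-mixed with test compounds before 400 uM 4-methylumbelliferyl substrate; 20 min room temperature at pH 5.0. Fluorescence read after pH 10 stop; AC50 values from Hill-equation fits.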
Numbers without * were called inactive; [ ] = another dose, or the depositor's remark. This is a sample that favours compounds with a hit; in the whole collection about 0.41% have one here. Unless noted, the call rests on the fitted dose curve; in most records, active means well fitted curve in the direction sought with a large enough effect; inconclusive means small, poorly fitted or top-dose-only effect, or another doubt; inactive means no such curve, though single readings can be large; an effect the other way counts as inactive or inconclusive. Unless noted, on the % scale 0 is the no-effect control and ±100 the full control effect; potency means the concentration at half of the fitted maximal effect.

What do the screens show for `C=CC[n+]1c(-c2ccc(C)cc2)csc1Nc1ccc(NC(C)=O)cc1`?
GAA spleen mod: -2%; GAA glycogen mod: 0%; N370S GC: -8%; LMNA splice mod: inconclusive; GAA inhib: 3%

How did Cc1ccc(NCc2ccc(C)s2)cc1 do in these assays?
N370S GC: -2%

How did CN=c1scc(-c2ccc([N+](=O)[O-])cc2)n1/N=C/c1ccco1 do in these assays?
GAA spleen mod: 3%; GAA glycogen mod: -2%; N370S GC: 3%; GAA inhib: -24%

Results for Oc1ccc(/C=N/N2CCN(C3c4ccccc4-c4ccccc43)CC2)cc1O ?
GAA spleen mod: 0%; GAA glycogen mod: 10µM*; N370S GC: -12%

What do the screens show for `COC(=O)N[C@@H](c1cccc(C)c1)[C@@H](C)[N+](=O)[O-]`?
GAA spleen mod: 10%; N370S GC: 8%

How did O=c1c(-c2cccs2)nc2cnc(N3CCNCC3)nc2n1CCc1ccccc1 do in these assays?
GAA spleen mod: -10%; N370S GC: -15%; LMNA splice mod: inconclusive

How did COc1cccc(-c2nnc3n2N=C(c2c(OC)cccc2OC)CS3)c1 do in these assays?
GAA spleen mod: 3%; N370S GC: -4%

Results for COc1ccc(CNc2ccnc(-c3ccccc3Cl)n2)c(OC)c1 ?
GAA spleen mod: -10%; N370S GC: 4.5µM*; LMNA splice mod: inconclusive

How did COCc1cc(C)nc(SCC(=O)Oc2ccccc2)c1C#N do in these assays?
GAA glycogen mod: -6%; N370S GC: 29%; GAA inhib: 2%

What do the screens show for `COC(=O)c1[nH]c2ccc(C)cc2c1NS(=O)(=O)c1ccc(F)c(C)c1`?
GAA spleen mod: 6%; GAA glycogen mod: 18µM*; N370S GC: 2%; LMNA splice mod: -11%; GAA inhib: 3%

How did Cc1nn(-c2ccccc2)c2[nH]c(=O)c(CNc3ccc(N4CCOCC4)cc3)cc12 do in these assays?
GAA spleen mod: -5%; GAA glycogen mod: 20µM*; N370S GC: -8%; LMNA splice mod: -18%; GAA inhib: 5%

Results for C#C[C@]1(O)CCC2C3CCC4=Cc5oncc5C[C@@]4(C)C3CC[C@@]21C (some centres undefined) ?
GAA spleen mod: -5%; N370S GC: -7%

What do the screens show for `Cc1ccccc1OCCn1cc(C(=O)O)c2ccccc21`?
GAA spleen mod: 5%; GAA glycogen mod: 0%; N370S GC: 16%; GAA inhib: -13%

Results for COc1cc(/C=N/n2c(-c3ccccc3)n[nH]c2=S)ccc1O ?
GAA spleen mod: 13%; GAA glycogen mod: inconclusive; N370S GC: 14µM*; GAA inhib: -3%[15.4 µM]

What do the screens show for `COCCNc1c(-c2ccc(OC)c(OC)c2)nc2ccc(Cl)cn12`?
GAA spleen mod: 9%; GAA glycogen mod: -18%; N370S GC: -12%; LMNA splice mod: inconclusive; GAA inhib: 11%

What do the screens show for `Cc1[nH]n(-c2ccc(F)cc2)c(=O)c1/C=N/c1sc2c(c1C#N)CCCC2`?
GAA spleen mod: -4%; GAA glycogen mod: inconclusive; N370S GC: 10%; LMNA splice mod: 10%; GAA inhib: 2%

Results for COc1cc(/C=N/NC(=S)NCCN2CCOCC2)ccc1O ?
GAA spleen mod: 0%; GAA glycogen mod: 25µM*; N370S GC: inconclusive; LMNA splice mod: -5%; GAA inhib: 9%

What do the screens show for `Cc1csc2nc(COC(=O)c3cccc(NC(=O)COc4ccccc4Cl)c3)cc(=O)n12`?
LMNA splice mod: 16%[46 µM]

What do the screens show for `CCCCN1C[C@H](O)[C@@H](O)[C@H](O)[C@H]1CO`?
GAA spleen mod: 1.6µM*; GAA glycogen mod: 2.5µM*; LMNA splice mod: inconclusive; GAA inhib: 6.3µM*

Results for COc1cc(C)c(N)cc1C(C)C ?
GAA spleen mod: -1%; GAA glycogen mod: 14µM*; N370S GC: -1%; LMNA splice mod: -3%; GAA inhib: 0%

What do the screens show for `Oc1c(Br)cc(Br)cc1C=Nc1ccc2c(c1)OCCO2`?
GAA spleen mod: 5%; GAA glycogen mod: inconclusive; N370S GC: 7%; LMNA splice mod: 3%[46 µM]; GAA inhib: -8%

What do the screens show for `CC(=O)Nc1ccc(N2CCN(C(=O)c3cccs3)CC2)cc1`?
GAA spleen mod: 5%; GAA glycogen mod: 4%; N370S GC: 4%; LMNA splice mod: -2%; GAA inhib: -1%

What do the screens show for `CCn1c(-c2ccccc2)csc1=Nc1ccc(O)cc1`?
GAA glycogen mod: 13µM*; N370S GC: -16%; LMNA splice mod: inconclusive; GAA inhib: -6%

Results for Cc1ccccc1-c1ccc(C=Nc2c(C)n(C)n(-c3ccccc3)c2=O)o1 ?
GAA spleen mod: 4%; GAA glycogen mod: 16µM*; N370S GC: 4%; LMNA splice mod: 1%; GAA inhib: -11%

What do the screens show for `Oc1ccc(N2CCN(c3nc(-c4cccs4)nc4ccccc34)CC2)cc1`?
GAA spleen mod: -6%; GAA glycogen mod: 25µM*; N370S GC: inconclusive

Results for Oc1ccc2ccccc2c1C1Nc2cccc3cccc(c23)N1 ?
GAA spleen mod: -1%; GAA glycogen mod: 10µM*; N370S GC: -22%; LMNA splice mod: 13%; GAA inhib: -4%

How did O=C(N/N=C/c1ccc(O)c(O)c1)N/N=C/c1ccc(O)c(O)c1 do in these assays?
GAA glycogen mod: 1.4µM*; N370S GC: 7%

Results for Cc1ccn2c(Nc3ccc4c(c3)OCO4)c(-c3ccc(O)cc3)nc2c1 ?
GAA spleen mod: -1%; GAA glycogen mod: 11µM*; N370S GC: 16µM*

Results for CCS(=O)(=O)Nc1c(C(=O)O)[nH]c2ccccc12 ?
GAA spleen mod: -2%; GAA glycogen mod: 5µM*; N370S GC: -8%; LMNA splice mod: 7%; GAA inhib: -7%
